Positions count from the first letter of the chain named.

Assay in all cases: yeast three-hybrid, YBZ-1, SC-Leu-His + 0.5 mM 3-AT, 4 days
What all share (settings): tags: N-Gal4 AD-HA kept; label: inside an RPR1-promoter hybrid RNA with tandem MS2 sites; ssRNA

For one experiment, the target named is PUM1 PUF domain R5-KFG (Homo sapiens, UniProt Q14671 828-1176, C1007K;R1008F;Q1011G). The gist of the method:
(§1)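 The interaction score is the logarithmic change in variant frequency from input to selection. It uses log2, with a pseudocount of 1 for absent variants, and frequencies came from PCR-amplified, Illumina-sequenced repeat regions. The libraries were Pumilio-1 PUF domains randomized at the three base-contacting residues per repeat, co-expressed with matching RNA elements in strain YBZ-1 (LexA–MS2 coat fusion, HIS3 reporter). Plating lasted four days on SC-Leu (input) or SC-Leu-His + 0.5 mM 3-AT (selection).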

The target in a further experiment is PUM1 PUF domain R5-ERS (Homo sapiens, UniProt Q14671 828-1176, C1007E;Q1011S). The procedure, abridged: as §1
Chain of PUM1 PUF domain R5-ERS (Q14671 828-1176 C1007E/Q1011S): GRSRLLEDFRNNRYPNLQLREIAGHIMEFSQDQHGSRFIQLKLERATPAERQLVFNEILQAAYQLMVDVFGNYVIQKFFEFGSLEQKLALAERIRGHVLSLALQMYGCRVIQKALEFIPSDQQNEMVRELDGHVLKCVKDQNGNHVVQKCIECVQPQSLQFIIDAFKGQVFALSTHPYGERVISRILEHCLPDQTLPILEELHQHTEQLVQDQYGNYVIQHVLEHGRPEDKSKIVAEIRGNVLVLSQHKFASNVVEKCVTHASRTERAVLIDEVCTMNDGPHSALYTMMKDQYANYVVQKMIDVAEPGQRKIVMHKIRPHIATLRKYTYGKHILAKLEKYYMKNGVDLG
The next experiment addresses PUM1 PUF domain R5-DWG (Homo sapiens, UniProt Q14671 828-1176, C1007D;R1008W;Q1011G). The gist of the method: as §1
Another experiment addresses PUM1 PUF domain R8-IWK (Homo sapiens, UniProt Q14671 828-1176, N1122I;Y1123W;Q1126K). The procedure, abridged: as §1
In a further experiment the target is PUM1 PUF domain R7-RCN (Homo sapiens, UniProt Q14671 828-1176, S1079R;N1080C;E1083N). The procedure, abridged: as §1
The next experiment deals with PUM1 PUF domain R8-SFR (Homo sapiens, UniProt Q14671 828-1176, N1122S;Y1123F;Q1126R). The procedure, abridged: as §1
Chain of PUM1 PUF domain R8-SFR (Q14671 828-1176 N1122S/Y1123F/Q1126R): as the sequence (Q14671 828-1176 C1007E/Q1011S) above, with E180C, S184Q, N295S, Y296F, Q299R counted along it
For a further experiment, the target named is PUM1 PUF domain R5-RHR (Homo sapiens, UniProt Q14671 828-1176, C1007R;R1008H;Q1011R). The gist of the method:
as §1

The next experiment deals with PUM1 PUF domain R3-QPR (Homo sapiens, UniProt Q14671 828-1176, C935Q;R936P;Q939R). The gist of the method:
as §1

Another experiment addresses PUM1 PUF domain R3-WWQ (Homo sapiens, UniProt Q14671 828-1176, C935W;R936W). The procedure, abridged:
as §1

Another experiment addresses PUM1 PUF domain R3-RTS (Homo sapiens, UniProt Q14671 828-1176, C935R;R936T;Q939S). The gist of the method: as §1
In another experiment the target is PUM1 PUF domain R3-MRE (Homo sapiens, UniProt Q14671 828-1176, C935M;Q939E). The gist of the method: as §1
Chain of PUM1 PUF domain R3-MRE (Q14671 828-1176 C935M/Q939E): as the sequence (Q14671 828-1176 C1007E/Q1011S) above, with C108M, Q112E, E180C, S184Q counted along it
The target in another experiment is PUM1 PUF domain R1-RRM (Homo sapiens, UniProt Q14671 828-1176, S863R;Q867M). The gist of the method:
as §1

Another experiment concerns the target PUM1 PUF domain R1-GFR (Homo sapiens, UniProt Q14671 828-1176, S863G;R864F;Q867R). The procedure, abridged: as §1
The next experiment deals with PUM1 PUF domain R1-KGA (Homo sapiens, UniProt Q14671 828-1176, S863K;R864G;Q867A). The gist of the method: as §1
Chain of PUM1 PUF domain R1-KGA (Q14671 828-1176 S863K/R864G/Q867A): as the sequence (Q14671 828-1176 C1007E/Q1011S) above, with S36K, R37G, Q40A, E180C, S184Q counted along it
Another experiment deals with PUM1 PUF domain R1-KMS (Homo sapiens, UniProt Q14671 828-1176, S863K;R864M;Q867S). The procedure, abridged: as §1
Chain of PUM1 PUF domain R1-KMS (Q14671 828-1176 S863K/R864M/Q867S): as the sequence (Q14671 828-1176 C1007E/Q1011S) above, with S36K, R37M, Q40S, E180C, S184Q counted along it
In the next experiment the target is PUM1 PUF domain R3-YSG (Homo sapiens, UniProt Q14671 828-1176, C935Y;R936S;Q939G). The gist of the method: as §1
A further experiment concerns the target PUM1 PUF domain R5-IRP (Homo sapiens, UniProt Q14671 828-1176, C1007I;Q1011P). The procedure, abridged: as §1
A further experiment concerns the target T1, PUM1 PUF domain R6-VFG (Homo sapiens, UniProt Q14671 828-1176, N1043V;Y1044F;Q1047G).
T1 sequence: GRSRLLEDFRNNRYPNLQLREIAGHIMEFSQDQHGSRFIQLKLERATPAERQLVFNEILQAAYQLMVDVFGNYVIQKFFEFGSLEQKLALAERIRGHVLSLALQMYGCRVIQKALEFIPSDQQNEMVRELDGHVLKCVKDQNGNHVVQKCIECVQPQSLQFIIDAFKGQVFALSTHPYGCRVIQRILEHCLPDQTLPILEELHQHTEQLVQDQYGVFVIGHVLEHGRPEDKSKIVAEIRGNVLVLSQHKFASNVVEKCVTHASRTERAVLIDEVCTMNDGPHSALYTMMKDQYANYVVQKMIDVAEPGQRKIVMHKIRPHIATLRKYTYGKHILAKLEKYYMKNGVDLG
The gist of the method:
as §1

For the next experiment, the target named is T2, PUM1 PUF domain R6-DWI (Homo sapiens, UniProt Q14671 828-1176, N1043D;Y1044W;Q1047I).
T2 sequence: T1 sequence with V216D, F217W, G220I
The gist of the method: as §1

Another experiment concerns the target PUM1 PUF domain R7-NTG (Homo sapiens, UniProt Q14671 828-1176, S1079N;N1080T;E1083G). The procedure, abridged:
as §1

Chain of PUM1 PUF domain R5-DWG (Q14671 828-1176 C1007D/R1008W/Q1011G): as the sequence (Q14671 828-1176 C1007E/Q1011S) above, with E180D, R181W, S184G counted along it
Chain of PUM1 PUF domain R5-KFG (Q14671 828-1176 C1007K/R1008F/Q1011G): as the sequence (Q14671 828-1176 C1007E/Q1011S) above, with E180K, R181F, S184G counted along it
Chain of PUM1 PUF domain R1-GFR (Q14671 828-1176 S863G/R864F/Q867R): as the sequence (Q14671 828-1176 C1007E/Q1011S) above, with S36G, R37F, Q40R, E180C, S184Q counted along it
Chain of PUM1 PUF domain R8-IWK (Q14671 828-1176 N1122I/Y1123W/Q1126K): as the sequence (Q14671 828-1176 C1007E/Q1011S) above, with E180C, S184Q, N295I, Y296W, Q299K counted along it
Chain of PUM1 PUF domain R7-NTG (Q14671 828-1176 S1079N/N1080T/E1083G): as the sequence (Q14671 828-1176 C1007E/Q1011S) above, with E180C, S184Q, S252N, N253T, E256G counted along it

In the case of “GGCUAGAACUAGUGGAUCCCCCGGCGCCCGGCGGCUCGAGCCCGGGUAAGUGUCAAUAGUCUGCAUGCCGCCGGGCGCCAUGCCUGCAGGUCGACUCUAGAAAACAUG”, the binding signal was 5.1 log2 enrichment (interaction score) with PUM1 PUF domain R5-KFG, 0.61 log2 enrichment (interaction score) with PUM1 PUF domain R5-ERS and 2.09 log2 enrichment (interaction score) with PUM1 PUF domain R5-DWG.

For “GGCUAGAACUAGUGGAUCCCCCGGCGCCCGGCGGCUCGAGCCCGGGUAAGGGUAAAUAGUCUGCAUGCCGCCGGGCGCCAUGCCUGCAGGUCGACUCUAGAAAACAUG”, the binding signal with PUM1 PUF domain R8-IWK is 2.04 log2 enrichment (interaction score).

On to “GGCUAGAACUAGUGGAUCCCCCGGCGCCCGGCGGCUCGAGCCCGGGUAAGUCUAAAUAGUCUGCAUGCCGCCGGGCGCCAUGCCUGCAGGUCGACUCUAGAAAACAUG”, for which, in the experiment with PUM1 PUF domain R7-RCN, the binding signal was 2.67 log2 enrichment (interaction score).

On to “GGCUAGAACUAGUGGAUCCCCCGGCGCCCGGCGGCUCGAGCCCGGGUAAGCGUAAAUAGUCUGCAUGCCGCCGGGCGCCAUGCCUGCAGGUCGACUCUAGAAAACAUG”, for which the binding signal with PUM1 PUF domain R8-SFR was 4.79 log2 enrichment (interaction score).

As for “GGCUAGAACUAGUGGAUCCCCCGGCGCCCGGCGGCUCGAGCCCGGGUAAGUGUUAAUAGUCUGCAUGCCGCCGGGCGCCAUGCCUGCAGGUCGACUCUAGAAAACAUG”, the binding signal is 4.52 log2 enrichment (interaction score) with PUM1 PUF domain R5-RHR, 5.35 log2 enrichment (interaction score) with PUM1 PUF domain R5-KFG and 5.02 log2 enrichment (interaction score) in the experiment with PUM1 PUF domain R5-DWG.

For the sequence “GGCUAGAACUAGUGGAUCCCCCGGCGCCCGGCGGCUCGAGCCCGGGUAAGUGUAAUUAGUCUGCAUGCCGCCGGGCGCCAUGCCUGCAGGUCGACUCUAGAAAACAUG”, the binding signal with PUM1 PUF domain R3-QPR is 5.15 log2 enrichment (interaction score); in the experiment with PUM1 PUF domain R3-WWQ, 2.48 log2 enrichment (interaction score); in the experiment with PUM1 PUF domain R3-RTS, 3.18 log2 enrichment (interaction score); with PUM1 PUF domain R3-MRE, 0.23 log2 enrichment (interaction score).

With “GGCUAGAACUAGUGGAUCCCCCGGCGCCCGGCGGCUCGAGCCCGGGUAAGUGUAAAUCGUCUGCAUGCCGCCGGGCGCCAUGCCUGCAGGUCGACUCUAGAAAACAUG”, the results for the binding signal with PUM1 PUF domain R1-RRM, in the experiment with PUM1 PUF domain R1-GFR and with PUM1 PUF domain R1-KGA were 2.95 log2 enrichment (interaction score), 5.46 log2 enrichment (interaction score) and 3.08 log2 enrichment (interaction score), respectively.

In the case of “GGCUAGAACUAGUGGAUCCCCCGGCGCCCGGCGGCUCGAGCCCGGGUAAGUGUAAAUUGUCUGCAUGCCGCCGGGCGCCAUGCCUGCAGGUCGACUCUAGAAAACAUG”, the binding signal in the experiment with PUM1 PUF domain R1-RRM is 1.41 log2 enrichment (interaction score); with PUM1 PUF domain R1-GFR it was 2.65 log2 enrichment (interaction score); in the experiment with PUM1 PUF domain R1-KMS, 3.69 log2 enrichment (interaction score); with PUM1 PUF domain R1-KGA, 3.21 log2 enrichment (interaction score).

Take “GGCUAGAACUAGUGGAUCCCCCGGCGCCCGGCGGCUCGAGCCCGGGUAAGUGUAAGUAGUCUGCAUGCCGCCGGGCGCCAUGCCUGCAGGUCGACUCUAGAAAACAUG”: the binding signal is 5.35 log2 enrichment (interaction score) with PUM1 PUF domain R3-WWQ, 2.43 log2 enrichment (interaction score) with PUM1 PUF domain R3-YSG and 5.14 log2 enrichment (interaction score) with PUM1 PUF domain R3-MRE.

On to “GGCUAGAACUAGUGGAUCCCCCGGCGCCCGGCGGCUCGAGCCCGGGUAAGUGUAAAUAGUCUGCAUGCCGCCGGGCGCCAUGCCUGCAGGUCGACUCUAGAAAACAUG”, for which the binding signal with PUM1 PUF domain R5-IRP was 2.35 log2 enrichment (interaction score); in the experiment with PUM1 PUF domain R6-VFG, 3.57 log2 enrichment (interaction score); with PUM1 PUF domain R5-RHR, 1.95 log2 enrichment (interaction score); in the experiment with PUM1 PUF domain R8-SFR, 5.31 log2 enrichment (interaction score); with PUM1 PUF domain R5-KFG, 3.88 log2 enrichment (interaction score); in the experiment with PUM1 PUF domain R5-ERS it was 3.92 log2 enrichment (interaction score). Moreover, the binding signal with PUM1 PUF domain R5-DWG was 2.74 log2 enrichment (interaction score).

As for “GGCUAGAACUAGUGGAUCCCCCGGCGCCCGGCGGCUCGAGCCCGGGUAAGUGAAAAUAGUCUGCAUGCCGCCGGGCGCCAUGCCUGCAGGUCGACUCUAGAAAACAUG”, the binding signal was 2.33 log2 enrichment (interaction score) in the experiment with PUM1 PUF domain R6-DWI and 7.53 log2 enrichment (interaction score) with PUM1 PUF domain R6-VFG.

Turning to “GGCUAGAACUAGUGGAUCCCCCGGCGCCCGGCGGCUCGAGCCCGGGUAAGUUUAAAUAGUCUGCAUGCCGCCGGGCGCCAUGCCUGCAGGUCGACUCUAGAAAACAUG”, the binding signal in the experiment with PUM1 PUF domain R7-NTG is 5.69 log2 enrichment (interaction score).

As for “GGCUAGAACUAGUGGAUCCCCCGGCGCCCGGCGGCUCGAGCCCGGGUAAGUGUGAAUAGUCUGCAUGCCGCCGGGCGCCAUGCCUGCAGGUCGACUCUAGAAAACAUG”, the binding signal is 2.69 log2 enrichment (interaction score) in the experiment with PUM1 PUF domain R5-ERS and 4.74 log2 enrichment (interaction score) in the experiment with PUM1 PUF domain R5-DWG.

The values are drawn from paper PMC8384837, “Expanding the binding specificity for RNA recognition by a PUF domain”.
